Test results: PubChem BioAssay AID1851 (National Center for Advancing Translational Sciences (NCATS), 2009)
Hit rate of the full screen: of about 16,000 compounds, about 5,700 (36%) were called active. Not shown: some 24% with an inconclusive outcome. Calls follow the shape of the dose curve; as a rule, active = well fitted curve in the direction sought with a large enough effect; inconclusive = small, poorly fitted or top-dose-only effect, or effect the other way; inactive = no such curve, though single readings can be large or run the other way. Some of the results follow.

Target: Cytochrome P450 1A2 (Homo sapiens) (UniProt P05177)
Sequence (P05177 whole entry, looked up): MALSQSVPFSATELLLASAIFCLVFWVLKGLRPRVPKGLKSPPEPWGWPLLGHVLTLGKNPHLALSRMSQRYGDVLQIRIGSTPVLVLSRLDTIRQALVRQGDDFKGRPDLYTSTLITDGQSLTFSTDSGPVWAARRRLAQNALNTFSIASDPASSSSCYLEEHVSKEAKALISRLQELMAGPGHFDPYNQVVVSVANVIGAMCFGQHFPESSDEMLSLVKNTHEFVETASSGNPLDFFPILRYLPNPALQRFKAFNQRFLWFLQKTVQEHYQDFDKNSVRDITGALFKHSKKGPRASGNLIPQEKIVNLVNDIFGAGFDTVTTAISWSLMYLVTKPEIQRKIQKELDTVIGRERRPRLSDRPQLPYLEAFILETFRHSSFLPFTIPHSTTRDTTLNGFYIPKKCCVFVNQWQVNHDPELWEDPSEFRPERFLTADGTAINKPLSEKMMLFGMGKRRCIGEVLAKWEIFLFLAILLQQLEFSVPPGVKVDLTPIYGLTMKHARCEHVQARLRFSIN
Test: Cytochrome panel assay with activity outcomes
Details: recombinant CYP, pro-luciferin dealkylation, luminescence, p450-cyp1a2; series mostly up to 57.1 µM; activity, negative = inhibition: at the top concentration
% is scaled to controls: 0 for no effect and ±100 for the full control effect.

Structure (SMILES)	activity, negative = inhibition	AC50
O=C(c1cc(C(F)(F)F)cc(C(F)(F)F)c1)N1CCC2(CC1)CCN(c1ccccn1)CC2	-13.7% (inactive)	
Cc1c(NC(=O)/C=C/C(=O)O)cccc1[N+](=O)[O-]	-12.2% (inactive)	
COc1ccc(N2C(N)=NC(N)=NC2(C)C)cc1	10.4% (inactive)	
CC[n+]1c(P(=O)([O-])c2ccccc2)[nH]c2ccccc21	21.3% (inactive)	
O=C(CC1CCCCC1)N1CCC(c2nc(-c3ccc(S(=O)(=O)N4CCCC4)cc3)no2)CC1	-1.32% (inactive)	
O=C(NC(=S)Nc1ccc(Br)cn1)c1cncc(Br)c1		0.282 µM (active)
COc1ccc(NC(=O)c2ncn[nH]2)cc1		11.2 µM (active)
COC(=O)[C@@]1(Cc2ccccc2)[C@H]2c3cc(C(=O)N4CCCC4)n(Cc4ccccn4)c3C[C@H]2CN1C(=O)c1ccccc1	-15.4% (inactive)	
Cn1c(=O)[nH]c(=O)c2c1nc(CN1CCOCC1)n2Cc1ccccc1	2.89% (inactive)	
CCC1(C)Cc2c(sc3nnn(CC(=O)Nc4ccc(C)cc4)c(=O)c23)CO1 (configuration not stated)		14.1 µM (active)
CCOC(=O)C1C(=O)C=C(c2ccc(C)cc2)CC1c1ccco1 (configuration not stated)		4.47 µM (active)
CCCc1cc(=O)oc2cc(OCc3cc(OC)c(OC)c(OC)c3)c(Cl)cc12	-5.56% (inactive)	
COc1ccc(NC(=O)c2cc(C(C)C)on2)cc1OC		15.8 µM (active)
CCCC(C(=O)OCCN(CC)CC)(c1ccccc1)c1ccccc1	-7.7% (inactive)	
Cc1ccc(OCCCC(=O)NCc2ccco2)cc1		14.1 µM (active)
CN1CCN(c2nc(-c3cccnc3)nc3ccccc23)CC1		3.16 µM (active)
CC(NC(=O)CCSc1nc(-c2ccco2)cc(C(F)(F)F)n1)c1ccccc1 (configuration not stated)		12.6 µM (active)
FC(F)(F)c1nnc(-c2ccccc2)nc1Sc1ccccc1		1.41 µM (active)
CCCC(=O)NCCc1c2n(c3ccc(OC)cc13)Cc1ccccc1-2		2.51 µM (active)
CC(=O)Nc1ccc(N2C(=O)CSC2c2c(F)cccc2Cl)cc1 (configuration not stated)	-0.57% (inactive)	
O=C(NCCc1ccc(Cl)cc1)C1CCN(S(=O)(=O)N2CCC3(CC2)OCCO3)CC1	-3.74% (inactive)	
NCCNC(=O)c1ncsc1-c1cccc(F)c1		10 µM (active)
CC(C)CO/N=C1/C[C@@H](O)[C@@H](O)[C@@H]2[C@@H]3C(=O)N(C[C@@H]4CCCO4)C(=O)[C@H]3CC[C@H]12	-4.99% [at 11.4 µM] (inactive)	
Cc1noc(C)c1-c1cc(NCc2ccccc2)ncn1		5.01 µM (active)

Structure (SMILES)	activity, negative = inhibition	AC50
O=C(CN1C(=O)c2ccccc2S1(=O)=O)Nc1ccccc1	-18.7% (inactive)	
COc1cccc(Nc2ncc3nc(C)c(=O)n(C)c3n2)c1		1 µM (active)
Cc1ccccc1C(=O)NC(=S)NCC(=O)c1ccccc1		10 µM (active)
CCOc1c2ccc(C(=O)NC3CCCc4ccccc43)cc2nn1C (configuration not stated)		10 µM (active)
COc1ccc(-n2c(C)n[nH]c2=O)cc1OC	-13.2% (inactive)	
C[C@@H]1CCC[C@H](C)N1NC(=O)c1ccc(Cl)c(S(N)(=O)=O)c1	-0.756% [at 25.6 µM] (inactive)	
CCOc1ccc(S(=O)(=O)NCc2ccc(F)cc2)c2cccnc12	-23% (inactive)	
Cc1ccc(S(=O)(=O)CCc2nnc(NC(=O)COc3cccc(C)c3)s2)cc1	7.38% (inactive)	
Cc1cc(-c2cccs2)nc(-n2cccc2)n1		3.16 µM (active)
CCOc1ccc(Cl)cc1CNCCNCC(C)O (configuration not stated)		12.6 µM (active)
CC(C)CN1CCCC2(CCN(C(=O)c3csnn3)CC2)C1	-9.16% (inactive)	
CCOC(=O)C(=CNc1ncccc1C)C(=O)OCC		1.12 µM (active)
CCOc1ccccc1Oc1c(C)oc2cc(OC(=O)c3ccco3)ccc2c1=O	-30% (inactive)	
CC(=O)N(NC(=O)c1ccccc1Cl)C1CC(=O)N(c2ccc(C)cc2)C1=O (configuration not stated)	5.79% (inactive)	
CC(=O)NS(=O)(=O)c1ccc(NC(=S)NC(=O)c2ccco2)cc1	7.37% (inactive)	
CCCCc1[nH]c(=O)c(C#N)c2c1CCCC2		5.01 µM (active)
O=C(O)CSc1cc(-c2ccccc2)nc2ccccc12	-4.67% [at 2.29 µM] (inactive)	
Cc1noc(C)c1C(=O)N1CCC2(CCCN(c3ccncc3)C2)CC1	7.42% (inactive)	
Cc1c(CC(C)(C)C(=O)O)n(Cc2ccc(Cl)cc2)c2ccc(F)cc12		15.8 µM (active)
COc1ccccc1N1CCN(CCN2C(=O)CC3(CCCC3)CC2=O)CC1	-12.8% (inactive)	
Cc1ccc(OCC(O)CNC(=O)c2ccccc2C(=O)O)cc1 (configuration not stated)		14.1 µM (active)
COc1cccc(C(c2c(C)[nH]n(-c3ccccc3)c2=O)c2c(C)[nH]n(-c3ccccc3)c2=O)c1O		7.08 µM (active)
CC(=O)Nc1ccc(NC(=O)C/C(C)=N/NC(=O)C(=O)N2CCCC2)cc1	1.33% (inactive)	
